Records with an inconclusive call do not appear. Activity calls are given as the source filed them. How the source made its calls: active means hit-call score of the fitted dose curve at least 0.9, where 1 is the maximum; inconclusive means response in the unintended direction; inactive means score below 0.9.

The nature of this assay: TOX21_TR_RXR_BLA_Antagonist_Followup_viability: Viability Assessment in the Tox21 Thyroid Hormone Receptor beta Retinoid X Receptor alpha (RXRa) Antagonism Beta-lactamase (BLA) Follow-Up Assay (AID 2283979). From the text: GeneBLAzer RXRa-UAS-bla HEK293T assay (RXRa-bla) (ThermoFisherScientific Catalog No. K1697) was run in qHTS 1536 well format as a secondary assay for specificity of response in the TOX21_TR_GH3_LUC_Agonist assay.TOX21_TR_RXR_BLA_Antagonist_Followup_viability is a component of the TOX21_TR_RXR_BLA_Antagonist_Followup assay. This component measures cell viability using the CellTiter-Glo Luciferase-coupled ATP quantitation.The assay component endpoint TOX21_TR_RXR_BLA_Antagonist_Followup_viability was analyzed with bidirectional fitting relation to DMSO as the negative control and baseline of activity. Using a type of viability reporter, loss-of-signal activity can be used to understand changes in viability. To generalize the intended target to other relatable targets, this assay endpoint is annotated to cell cycle, where the subfamily is cytotoxicity.
Cell Media Required: Growth (90% DMEM/F-12, 10% Fetal Bovine Calf Serum, 100U/ml Penicillin, 100 ug/ml Streptomycin), Assay (10ng/mL sodium selenite, 10 ug/mL humanapo-transferrin, 10 uM ethanolamine, 10 ug/mL insulin, 500 ug/mL bovine serum albumin (BSA))Assay Protocol: RXRa-bla cells were seeded at 2,500/well in 6 uL of the assay medium containing phenol red-free DMEM with 2% charcoal-stripped FBS in 1,536-well black-wall/clear-bottom plates (Greiner Bio-One North America) usinga Multidrop Combi dispenser. After5-h incubation at 37C/5% CO2 for cell attachment, 23 nL of follow-up compounds dissolved in DMSO, 11 concentrations in triplicate, and the positive control (9-cis retinoic acid) were transferred to the assay plates using a Pintool station. The assay plates were incubated at 37C/5% CO2 for 16h. One microliter of LiveBLAzer FRET-B/GCCF4-AM substrate (Life Technologies) was added to each well using an FRD. After 2-h incubation at room temperature, the fluorescence intensity was measured using an Envision plate reader (Perkin Elmer). Data were expressed as the ratio of 460:530 nm.
Consider `CC[C@]1(O)CC[C@H]2[C@@H]3CCC4=CCCC[C@@H]4[C@H]3CC[C@@]21C`, for which the molecule was called inactive. As for `CCN(CC)CCO[C@H]1CC[C@@]2(C)C(=CC[C@@H]3[C@@H]2CC[C@]2(C)C(=O)CC[C@@H]32)C1`, the call was inactive. Consider `C=CC[C@]1(O)CC[C@H]2[C@@H]3CCC4=CC(=O)CCC4=C3C=C[C@@]21C`, for which the molecule was called inactive.

Consider `CN1C(=O)[C@@H](NC(=O)c2cc3ccccc3[nH]2)N=C(c2ccccc2)c2ccccc21`, for which the result was inactive.

Take `CC[C@H]1C[C@H]2[C@@H]3CCC4=CC(=O)CC[C@@H]4[C@H]3CC[C@]2(C)[C@H]1O`: the result was inactive. On to `COC1=CC(=O)O[C@@H](/C=C/c2ccc3c(c2)OCO3)C1`, for which the call was inactive.

On to `O=C(N[C@@H]1N=C(c2ccccc2F)c2cccc3c2N(CC3)C1=O)c1cc2ccccc2[nH]1`, for which the call was inactive. On to `O=c1oc2ccccc2c(O)c1Cc1c(O)c2ccccc2oc1=O`, for which the outcome was inactive. Consider `CC(=O)[C@H]1CC[C@H]2[C@@H]3CC[C@@H]4C[C@H](O)CC[C@]4(C)[C@H]3CC[C@]12C`, for which the call was inactive.

For `CCC(COC(=O)c1cc(OC)c(OC)c(OC)c1)(c1ccccc1)N(C)C` (stereo not drawn), the molecule was called inactive. As for `O=C1OC2(c3cc(Br)c(O)cc3Oc3c2cc(Br)c(O)[c]3[Hg])c2ccccc21` (stereo not drawn), the result was inactive. As for `CC[n+]1ccccc1`, the result was inactive.

Take `C[C@]12CC[C@H]3[C@@H](CCC4=C(Cl)C(=O)CC[C@@]43C)[C@@H]1CC[C@@H]2O`: the molecule was classed as inactive.

The values are drawn from PubChem BioAssay (EPA / NIEHS).
